# Data: the supplement of paper PMC12645437, “Orthogonal IMiD-Degron Pairs Induce Selective Protein Degradation in Cells” (ACS Chemical Biology, 2025)
# Whole data set: some 8,300 sequences, median “log2 fold change of degron read counts, EGFP-low vs EGFP+ sorted cells (limma voom), compound-induced degradation” near -1.1, cut for the highest 2% near 3.2. This excerpt belongs to a sample that is enriched for the highest values.
# T1: CRBN, Q96SW2
# T1 chain: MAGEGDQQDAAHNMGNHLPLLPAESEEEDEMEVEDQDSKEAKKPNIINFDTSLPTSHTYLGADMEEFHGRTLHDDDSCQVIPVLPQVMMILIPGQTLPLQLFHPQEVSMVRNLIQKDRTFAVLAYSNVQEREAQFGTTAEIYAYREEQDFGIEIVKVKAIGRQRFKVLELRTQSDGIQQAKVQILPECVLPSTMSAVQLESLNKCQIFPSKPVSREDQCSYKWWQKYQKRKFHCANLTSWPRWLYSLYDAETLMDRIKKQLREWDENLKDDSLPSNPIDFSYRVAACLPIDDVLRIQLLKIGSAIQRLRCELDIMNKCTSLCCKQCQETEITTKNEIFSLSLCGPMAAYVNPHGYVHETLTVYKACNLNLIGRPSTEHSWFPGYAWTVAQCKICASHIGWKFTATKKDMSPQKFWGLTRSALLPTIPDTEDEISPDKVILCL
# Target: T1, CRBN, Q96SW2
# Experiment: log2 fold change of degron read counts, EGFP-low vs EGFP+ sorted cells (limma voom), compound-induced degradation; higher = more compound-induced degradation of the degron-EGFP fusion; degrons are variants of IKZF1/3 zinc finger 2; compound dose not given here
# Conditions: Jurkat, 18 h
# [1] = compound: compound 19 (5-tert-butyl-thalidomide)
# [2] = compound: compound 22 (5-morpholino-thalidomide)
# [3] = compound: compound 33 (diphenyl IMiD analogue)
# 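Further: pooled lentiviral library of zinc finger degron-EGFP fusions in mCherry-positive Jurkat cells, FACS-sorted after compound exposure, with degron abundance counted by next-generation sequencing.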
Sequence,log2 fold change of degron read counts [1],log2 fold change of degron read counts [2],log2 fold change of degron read counts [3],log2 fold change of degron read counts (compound: thalidomide)
"LLCEICGFNCTQKGNLLRHIKL [46L_47L_49E_50I_52G_53F_54N_55C_67L_, Q9UKT9]",-1.18,-1.96,-1.11,-0.267
"FYCEICGRPFTQKGNLLRHIKL [46F_47Y_49E_50I_52G_53R_54P_55F_67L_, Q9UKT9]",3.04,1.62,1.39,0.0233
"FACNQCGHHFTQKGNLLRHIKL [46F_47A_49N_50Q_52G_53H_54H_55F_67L_, Q9UKT9]",-2.3,-2.72,-2.62,-2.01
"FDCNQCGASFTQKGNLLRHIKL [46F_47D_49N_50Q_52G_53A_54S_55F_67L_, Q9UKT9]",-2.01,-2.73,-2.35,-2.1
"FYCPICGHYFTQKGNLLRHIKL [46F_47Y_49P_50I_52G_53H_54Y_55F_67L_, Q9UKT9]",-0.992,-1.44,-0.727,-1.13
"FWCPICGAFFTQKGNLLRHIKL [46F_47W_49P_50I_52G_53A_54F_55F_67L_, Q9UKT9]",2.39,3,1.83,0.77
"LKCNQCGFQCTQKGNLLRHIKL [46L_47K_49N_50Q_52G_53F_54Q_55C_67L_, Q9UKT9]",-2.34,-2.76,-2.86,-2.48
"FKCDQCGAEFTQKGNLLRHIKL [46F_47K_49D_50Q_52G_53A_54E_55F_67L_, Q9UKT9]",-2.81,-1.6,-3.49,-3
"FFCEVCGATFTQKGNLLRHIKL [46F_47F_49E_50V_52G_53A_54T_55F_67L_, Q9UKT9]",2.72,3.74,1.9,1.47
"FLCEVCGATFTQKGNLLRHIKL [46F_47L_49E_50V_52G_53A_54T_55F_67L_, Q9UKT9]",-1.71,-1.32,0.752,1.34
"FVCEVCGATFTQKGNLLRHIKL [46F_47V_49E_50V_52G_53A_54T_55F_67L_, Q9UKT9]",-0.246,1.36,1.98,2.24
"FLCPICGRGFTQKGNLLRHIKL [46F_47L_49P_50I_52G_53R_54G_55F_67L_, Q9UKT9]",-1.58,-1.94,-0.785,-0.724
"FYCPICGAHFTQKGNLLRHIKL [46F_47Y_49P_50I_52G_53A_54H_55F_67L_, Q9UKT9]",3.12,3.56,2.1,0.702
"FWCPICGAHFTQKGNLLRHIKL [46F_47W_49P_50I_52G_53A_54H_55F_67L_, Q9UKT9]",2.66,3.51,1.81,0.881
"FACPICGAHFTQKGNLLRHIKL [46F_47A_49P_50I_52G_53A_54H_55F_67L_, Q9UKT9]",3.08,1,0.948,0.563
"FFCPICGAHFTQKGNLLRHIKL [46F_47F_49P_50I_52G_53A_54H_55F_67L_, Q9UKT9]",2.66,2.83,1.81,0.615
"FCCPICGAHFTQKGNLLRHIKL [46F_47C_49P_50I_52G_53A_54H_55F_67L_, Q9UKT9]",1.94,0.949,1.85,1.24
"FVCPICGAHFTQKGNLLRHIKL [46F_47V_49P_50I_52G_53A_54H_55F_67L_, Q9UKT9]",-0.217,2.12,1.37,2.41
"FQCPICGAHFTQKGNLLRHIKL [46F_47Q_49P_50I_52G_53A_54H_55F_67L_, Q9UKT9]",0.0422,1.5,1.32,3.32

Sequence,log2 fold change of degron read counts [1],log2 fold change of degron read counts [2],log2 fold change of degron read counts [3],log2 fold change of degron read counts (compound: thalidomide)
"FGCPICGAHFTQKGNLLRHIKL [46F_47G_49P_50I_52G_53A_54H_55F_67L_, Q9UKT9]",2.89,1.31,1.51,0.333
"FSCPICGAHFTQKGNLLRHIKL [46F_47S_49P_50I_52G_53A_54H_55F_67L_, Q9UKT9]",2.35,1.14,1.5,1.13
"FECEQCGADFTQKGNLLRHIKL [46F_47E_49E_50Q_52G_53A_54D_55F_67L_, Q9UKT9]",-3.85,-4.35,-2.06,-2.36
"FWCPVCGALFTQKGNLLRHIKL [46F_47W_49P_50V_52G_53A_54L_55F_67L_, Q9UKT9]",1.3,2.3,1.77,0.113
"FYCEICGREFTQKGNLLRHIKL [46F_47Y_49E_50I_52G_53R_54E_55F_67L_, Q9UKT9]",-0.515,-1.07,-0.325,-1.93
"FGCPICGHWFTQKGNLLRHIKL [46F_47G_49P_50I_52G_53H_54W_55F_67L_, Q9UKT9]",-1.35,-2.19,-1.6,-1.77
"FTCEVCGANFTQKGNLLRHIKL [46F_47T_49E_50V_52G_53A_54N_55F_67L_, Q9UKT9]",-0.297,1.72,1.21,2.03
"FNCEVCGANFTQKGNLLRHIKL [46F_47N_49E_50V_52G_53A_54N_55F_67L_, Q9UKT9]",2.09,0.096,-0.251,-0.321
"FYCEVCGANFTQKGNLLRHIKL [46F_47Y_49E_50V_52G_53A_54N_55F_67L_, Q9UKT9]",3.26,3.88,2.56,1.5
"FWCEVCGANFTQKGNLLRHIKL [46F_47W_49E_50V_52G_53A_54N_55F_67L_, Q9UKT9]",3.33,3.86,2.16,1.61
"FHCEVCGANFTQKGNLLRHIKL [46F_47H_49E_50V_52G_53A_54N_55F_67L_, Q9UKT9]",0.846,0.806,-0.028,-0.545
"FECEVCGANFTQKGNLLRHIKL [46F_47E_49E_50V_52G_53A_54N_55F_67L_, Q9UKT9]",-0.492,-1.03,2.04,2.31
"FVCEVCGANFTQKGNLLRHIKL [46F_47V_49E_50V_52G_53A_54N_55F_67L_, Q9UKT9]",-0.0108,2.6,2.09,2.74
"FQCEVCGANFTQKGNLLRHIKL [46F_47Q_49E_50V_52G_53A_54N_55F_67L_, Q9UKT9]",0.104,1.29,1.34,3.56
"FFCEVCGANFTQKGNLLRHIKL [46F_47F_49E_50V_52G_53A_54N_55F_67L_, Q9UKT9]",2.83,3.44,1.84,1.47
"FLCEVCGANFTQKGNLLRHIKL [46F_47L_49E_50V_52G_53A_54N_55F_67L_, Q9UKT9]",-0.0798,-0.418,0.939,1.25
"FMCEVCGANFTQKGNLLRHIKL [46F_47M_49E_50V_52G_53A_54N_55F_67L_, Q9UKT9]",-0.728,0.197,2.72,1.11
"FICEVCGANFTQKGNLLRHIKL [46F_47I_49E_50V_52G_53A_54N_55F_67L_, Q9UKT9]",-0.804,2.54,2.03,2.44
